# From PubChem BioAssay
# Where “and” joins values, the source holds several entries; their conditions need not be identical. Equal entries are not always repeated. For some of these results: Potency and affinity values are given separately. Calls of active or inactive are those of the source.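 How the source made its calls, unless noted: active means compounds whose cell count with miR-34 switched on is under 0.7 times the count with it off; inactive means the rest.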
# What was measured:
# [1] = compounds altering viability of human ES cells (AID 493140; call rule not given here;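 further: cells exposed to compounds for four days before counting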); settings: human embryonic stem cell survival screen; stronger effect = higher value
# [2] = P. berghei load reduction in hepatocytes – cell-based, HepG2, luciferase luminescence, HepG2 viability, primary screen (AID 624349; in the data active means parasite load remaining mostly below about 12%, no sharp cut-off; inactive means mostly above about 10%;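 further: 100% = mean of DMSO negative control wells on the same plate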); settings: P. berghei liver stage in HepG2, luciferase luminescence, concentration not given here; parasite load remaining: stronger effect = lower value; viability: measured here: HepG2 viability without parasites
# [3] = biological target: 6-phosphogluconate dehydrogenase, decarboxylating (Homo sapiens) (UniProt P52209); assay: inhibition of human phosphogluconate dehydrogenase – biochemical, recombinant enzyme, NADPH absorbance, primary screen (AID 1159550;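 active means at least 20% inhibition of 6-phosphogluconate dehydrogenase activity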); settings: recombinant 6PGD, NADPH absorbance 341 nm; at 10 µM; stronger effect = higher value
# 6-phosphogluconate dehydrogenase, decarboxylating (Homo sapiens), sequence (P52209 whole entry, looked up): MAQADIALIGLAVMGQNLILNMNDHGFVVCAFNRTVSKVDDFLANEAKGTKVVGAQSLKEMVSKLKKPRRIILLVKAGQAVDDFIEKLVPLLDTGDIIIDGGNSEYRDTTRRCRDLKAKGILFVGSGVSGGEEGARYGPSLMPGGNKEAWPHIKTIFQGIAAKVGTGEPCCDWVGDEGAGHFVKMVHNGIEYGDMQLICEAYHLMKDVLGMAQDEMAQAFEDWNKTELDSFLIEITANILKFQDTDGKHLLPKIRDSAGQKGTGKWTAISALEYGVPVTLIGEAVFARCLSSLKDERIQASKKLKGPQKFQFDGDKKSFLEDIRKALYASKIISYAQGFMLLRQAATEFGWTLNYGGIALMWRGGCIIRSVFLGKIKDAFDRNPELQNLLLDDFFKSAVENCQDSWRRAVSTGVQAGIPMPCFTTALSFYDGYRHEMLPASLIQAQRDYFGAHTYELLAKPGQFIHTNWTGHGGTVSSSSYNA
# [4] = EMT-state selective cytotoxicity in co-culture – imaging, PC-3E GFP, TEM4-18 mCherry, primary screen (AID 1345086;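 active means compounds killing one labelled cell type while sparing the other, by normalised counts and ratio limits, not self-fluorescent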;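 on all read-outs here: cells exposed to compound for 72 h before imaging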;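 on red/green cell ratio (normalised): normalised mesenchymal count divided by normalised epithelial count so high means epithelial killing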); settings: PC-3E GFP / TEM4-18 mCherry co-culture, imaging cell counts, at 1 µM; for red/green cell ratio (normalised): actives lie on both sides, counts scaled to control wells, 1 = unselective
# [5] = viability loss with induced miR-34 in A549 – imaging, A549 dox-inducible miR-34, nuclei and caspase counts, primary screen (AID 1347080); settings: A549 miR-34 inducible, Hoechst nuclei count, 48 h
# [6] = MELAS cybrid and Rieske KO viability enhancers – cell-based, MELAS cybrids, Rieske KO mouse fibroblasts, CellTiter-Glo, primary screen (AID 1508586;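 active means mean z-score across replicates of 1.96 or higher in either the MELAS or the Rieske mutant cell line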;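 further: z relative to plate mean and SD of compound and empty wells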); settings: low glucose
# [7] = biological target: Mitogen-activated protein kinase 7 (Homo sapiens) (UniProt Q13164); assay: Gal4-ERK5 driven luciferase induction – cell-based, HTS, primary screen (AID 1508626;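 active means luciferase signal above three times the same-plate solvent-only control wells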;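 further: luciferase driven by Gal4-ERK5 fusion binding five Gal4 sites before minimal TATA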); settings: HeLa Gal4-ERK5 transactivation, 18 h, at 5 µM, stronger effect = higher value
# Mitogen-activated protein kinase 7 (Homo sapiens), sequence (Q13164 whole entry, looked up, the tested form may be a part): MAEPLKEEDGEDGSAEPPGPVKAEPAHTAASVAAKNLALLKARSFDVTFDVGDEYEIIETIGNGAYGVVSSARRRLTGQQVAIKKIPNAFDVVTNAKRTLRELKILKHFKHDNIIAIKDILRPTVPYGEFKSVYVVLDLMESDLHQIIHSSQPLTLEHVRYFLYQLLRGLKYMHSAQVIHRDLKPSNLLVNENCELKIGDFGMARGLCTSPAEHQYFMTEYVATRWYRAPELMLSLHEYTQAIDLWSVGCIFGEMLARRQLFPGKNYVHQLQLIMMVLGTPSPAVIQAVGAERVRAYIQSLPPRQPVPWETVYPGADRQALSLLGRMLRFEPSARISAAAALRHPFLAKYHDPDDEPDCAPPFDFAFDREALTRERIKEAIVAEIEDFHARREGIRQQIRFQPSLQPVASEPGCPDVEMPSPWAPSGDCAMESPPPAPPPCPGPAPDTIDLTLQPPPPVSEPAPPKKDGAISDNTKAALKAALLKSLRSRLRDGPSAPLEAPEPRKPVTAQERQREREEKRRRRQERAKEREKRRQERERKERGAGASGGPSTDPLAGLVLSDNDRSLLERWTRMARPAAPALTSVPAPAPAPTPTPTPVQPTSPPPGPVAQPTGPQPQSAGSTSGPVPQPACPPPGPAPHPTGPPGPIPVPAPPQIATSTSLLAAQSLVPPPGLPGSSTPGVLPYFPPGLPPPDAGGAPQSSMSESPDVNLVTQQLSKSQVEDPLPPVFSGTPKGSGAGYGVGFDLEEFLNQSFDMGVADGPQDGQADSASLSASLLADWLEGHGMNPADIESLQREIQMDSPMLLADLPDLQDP
# [8] = blockers of polyQ-driven CASP3 activation – cell-based (AID 1583); settings: polyglutamine-induced caspase-3 activation, cell assay; stronger effect = higher value;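 tested at 10 µM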
# [9] = yeast 75Q aggregation reduction – 75Q-TubU reporter (AID 1593); settings: Yeast 75Q polyglutamine aggregation reporter
# [10] = restoration of touch response, mutant HTT neurons – whole organism, C. elegans mechanosensory neurons, N-terminal huntingtin (AID 1599); settings: C. elegans polyQ-huntingtin mechanosensory neurons, stronger effect = higher value
# [11] = blockers of cytochrome c efflux from mitochondria – biochemical, purified mitochondria (AID 1603); settings: stronger effect = lower value;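 further: mouse liver mitochondria challenged with calcium chloride; signal normalized to the plate average as 100%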
# [12] = polyglutamine aggregate formation blockers (AID 1604); settings: polyglutamine-induced protein aggregation inhibition assay; stronger effect = higher value; tested at 2.5 µM
# [13] = glutamate transport activators, MN-1 cells, MN-1 cell line (AID 1612); settings: MN-1 motor neuron cells, stronger effect = higher value;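 further: tested at 1 µM final; 0% = mean of DMSO vehicle wells on each plate; positive means more glutamate uptake than control and negative means less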
# [14] = GFP-Q80 aggregate reduction, neuronal-like cells, cell-based, NGF-treated PC12, GFPQ80 (AID 1614); settings: PC12 NGF-treated GFP-polyQ80 inclusion reduction;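 further: lower means fewer inclusions and 0 means no inclusions at all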
# [15] = 75Q-TubH aggregate inhibition, S. cerevisiae, yeast (AID 1616); settings: S. cerevisiae 75Q-TubH polyglutamine aggregation suppression; stronger effect = higher value
# [16] = compounds altering circadian rhythm period length – cell-based, LOPAC library, luminescence reporter (AID 2774; call rule not given here;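 further: values are relative to mean of DMSO wells on each plate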); settings: circadian reporter cells, at 7 µM, actives lie on both sides
# [17] = blockers of cellular phospholipid synthesis – cell-based, LOPAC library, screen 4, primary screen (AID 1347384; call rule not given here); settings: animal cells, phospholipid biosynthesis inhibition screen; at 10 µM
# [18] = galactose survival enhancers in mitochondrial complex I cybrids – cell-based, galactose medium, ATP luminescence, primary screen (AID 1645843;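 active means z-score of at least 1.8 in each of two replicates, scored against plate mean and spread of sample wells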;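 further: positive z means more ATP and so rescue of galactose-driven cybrid death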); settings: complex I mutant cybrid cells, 72 h, stronger effect = higher value
# [19] = biological target: NAD(+) hydrolase SARM1 (Homo sapiens) (UniProt Q6SZW1); assay: blocking NAD cleavage by SARM1 SAM-TIR – cell lysate, NAD-Glo luminescence (AID 1508614;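 active means compound whose remaining NAD level is above about 45 nM, limit read from the data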); settings: SAM-TIR HEK293T lysate NADase, at 1 µM, stronger effect = higher value
# NAD(+) hydrolase SARM1 (Homo sapiens), sequence (Q6SZW1 whole entry, looked up): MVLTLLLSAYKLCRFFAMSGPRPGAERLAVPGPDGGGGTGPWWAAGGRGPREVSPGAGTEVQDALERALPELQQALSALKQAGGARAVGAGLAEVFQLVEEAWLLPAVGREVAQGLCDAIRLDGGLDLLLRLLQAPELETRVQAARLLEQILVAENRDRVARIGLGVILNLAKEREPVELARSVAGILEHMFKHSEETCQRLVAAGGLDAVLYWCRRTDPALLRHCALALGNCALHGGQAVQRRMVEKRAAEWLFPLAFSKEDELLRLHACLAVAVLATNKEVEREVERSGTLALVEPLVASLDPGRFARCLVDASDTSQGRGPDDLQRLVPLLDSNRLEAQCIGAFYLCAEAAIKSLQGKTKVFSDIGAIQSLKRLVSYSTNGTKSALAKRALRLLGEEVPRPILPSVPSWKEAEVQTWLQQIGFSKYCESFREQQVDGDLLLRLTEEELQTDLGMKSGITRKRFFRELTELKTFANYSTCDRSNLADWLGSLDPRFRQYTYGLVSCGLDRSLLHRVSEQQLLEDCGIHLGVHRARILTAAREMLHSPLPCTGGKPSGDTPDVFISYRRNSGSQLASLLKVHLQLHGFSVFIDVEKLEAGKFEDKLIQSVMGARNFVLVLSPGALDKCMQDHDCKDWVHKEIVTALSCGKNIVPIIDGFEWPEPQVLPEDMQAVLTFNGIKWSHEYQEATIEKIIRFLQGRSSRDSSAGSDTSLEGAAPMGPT
# [20] = measured here: epithelial PC-3E GFP cell survival
# [21] = measured here: mesenchymal TEM4-18 mCherry cell survival
# [22] = stronger effect = lower value, cell number ratio, induced over uninduced
# [23] = measured here: relative caspase fold change +Dox/-Dox
# [24] = measured here: total cells with miR-34 induction, stronger effect = lower value
# [25] = measured here: total cells without miR-34 induction
# [26] = MELAS cybrid survival, CellTiter-Glo 48 h, stronger effect = higher value
# [27] = Rieske KO mouse fibroblast survival, CellTiter-Glo 72 h
compound,measurement,setting,value
COc1cc2c(cc1OC)-c1cc3ccc(OC)c(OC)c3c[n+]1CC2,survival,[1],1.83 (inactive)
same,parasite load remaining,[2],110% (inactive) and 92.2% (inactive) and 65.3% (inactive)
same,viability,[2],114% and 73.3% and 79.6%
same,inhibition,[3],-0.646% (inactive) and 1.04% (inactive)
same,red/green cell ratio (normalised),[4],0.85 (inactive) and 0.9 (inactive)
same,normalised cell number,[4]; [20],1.04 and 1.09
same,normalised cell number,[4]; [21],0.88 and 0.98
same,fold change,[5]; [22],0.898 (inactive) and 1 (inactive)
same,fold change,[5]; [23],1.49 and 0.581
same,cell count,[5]; [24],8980 and 7680
same,cell count,[5]; [25],9990 and 7660
same,z-score,[6]; [26],-0.0781 (inactive)
same,z-score,[6]; [27],0.0197
same,luciferase signal,[7],352 AU (active)
COC(=O)[C@H]1[C@H]2C[C@H]3c4[nH]c5ccccc5c4CCN3C[C@H]2CC[C@@H]1O,inhibition,[8],-11.7%
same,score,[9],2.01
same,rescue above control,[10],16.2
same,cytochrome c release ratio,[11],1.18
same,inhibition of aggregation,[12],75.9%
same,glutamate uptake change,[13],41.8%
same,inclusion score,[14],2
same,aggregation suppression score,[15],1.4
same,period change,[16],0.015 h (inactive)
same,survival,[1],5.58 (inactive)
same,parasite load remaining,[2],79.9% (inactive) and 65.8% (inactive)
same,viability,[2],101% and 78.6%
same,inhibition,[3],-0.247% (inactive)
same,red/green cell ratio (normalised),[4],1.04 (inactive)
same,normalised cell number,[4]; [20],0.93
same,normalised cell number,[4]; [21],0.97
same,fold change,[5]; [22],0.977 (inactive) and 0.857 (inactive)
same,fold change,[5]; [23],0.889 and 1.48
same,cell count,[5]; [24],10000 and 9150
same,cell count,[5]; [25],10300 and 10700
same,outcome,[17],inactive
same,z-score,[18],0.115 (inactive)
C1N2CN3CN1CN(C2)C3,inhibition,[8],10.1%
same,score,[9],0.91
same,rescue above control,[10],-6.88
same,cytochrome c release ratio,[11],1.01
same,inhibition of aggregation,[12],27.8%
same,glutamate uptake change,[13],-31.9%
same,inclusion score,[14],2
same,aggregation suppression score,[15],0.744
same,parasite load remaining,[2],80.4% (inactive) and 31.8% (inactive)
same,viability,[2],76.7% and 89.4%
same,inhibition,[3],6.67% (inactive)
same,red/green cell ratio (normalised),[4],1 (inactive)
same,normalised cell number,[4]; [20],1.13
same,normalised cell number,[4]; [21],1.13
same,fold change,[5]; [22],0.9 (inactive) and 0.915 (inactive)
same,fold change,[5]; [23],0.914 and 0.53
same,cell count,[5]; [24],8000 and 12000
same,cell count,[5]; [25],8890 and 13100
same,z-score,[6]; [26],-0.156 (inactive) and 0.632 (inactive)
same,z-score,[6]; [27],-0.286 and -0.336
same,remaining NAD,[19],10 nM (inactive)
same,luciferase signal,[7],64 AU (inactive)
COc1c2ccoc2cc2oc(=O)ccc12,inhibition,[8],-19.8%
same,score,[9],1.02
same,rescue above control,[10],6.75
same,cytochrome c release ratio,[11],1.07
same,inhibition of aggregation,[12],80.3%
same,glutamate uptake change,[13],-26.6%
same,inclusion score,[14],2
same,aggregation suppression score,[15],0.569
same,inhibition,[3],-3.29% (inactive)
same,red/green cell ratio (normalised),[4],0.94 (inactive)
same,normalised cell number,[4]; [20],1.1
same,normalised cell number,[4]; [21],1.03
same,fold change,[5]; [22],0.859 (inactive)
same,fold change,[5]; [23],0.824
same,cell count,[5]; [24],8190
same,cell count,[5]; [25],9530
same,z-score,[6]; [26],-0.332 (inactive)
same,z-score,[6]; [27],-0.177
same,remaining NAD,[19],10 nM (inactive)
same,luciferase signal,[7],28 AU (inactive)
NCCCS(=O)(=O)O,inhibition,[8],-8.14%
same,score,[9],1.19
same,rescue above control,[10],-7.13
same,cytochrome c release ratio,[11],1.17
same,inhibition of aggregation,[12],80.3%
same,glutamate uptake change,[13],3.02%
same,inclusion score,[14],2
same,aggregation suppression score,[15],1.7
same,period change,[16],0.415 h (inactive)
same,parasite load remaining,[2],106% (inactive)
same,viability,[2],72.2%
same,inhibition,[3],6.14% (inactive)
same,red/green cell ratio (normalised),[4],0.83 (inactive)
same,normalised cell number,[4]; [20],1.23
same,normalised cell number,[4]; [21],1.02
same,fold change,[5]; [22],0.922 (inactive)
same,fold change,[5]; [23],2.79
same,cell count,[5]; [24],6500
same,cell count,[5]; [25],7050
same,outcome,[17],inactive
same,luciferase signal,[7],56 AU (inactive)
same,z-score,[18],0.265 (inactive)
